Bioassay records (PubChem BioAssay)
The entries come from a sample that favours hits as a whole.
PI4K2A block: PI4K2A (human) kinase inhibition. Q9BTU6. purified PI4K2A, ADP-Glo luminescence, 1 h; hits give low values. activity change, negative = inhibition, % at 76.9 µM. hit rate 0.13% among 420,000. AID 1346378; in the data active = activity change below about -50%; inconclusive = mostly about -30% to -49%;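 note: -100% = wells without enzyme as full effect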
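PI4K2A activity was measured by ADP-Glo luminescence: enzyme (4 ug/mL stock) and phosphatidylinositol (1.2 mM stock) in Tris pH 7.5/MgCl2/EGTA/Triton X-100 buffer were reacted with ATP (300 microM stock) for one hour at ambient temperature.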
Tb PFK block: T. brucei PFK enzyme inhibition. O15648. T. brucei PFK, ADP-Glo luminescence. hit rate 0.17% among 330,000. Potency, µM (highest dose often 57.5 µM), inactives show at the top dose activity, negative = inhibition, most hits filed as inhibitors;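 note: potency is the fitted concentration of half-maximal effect; 0% = uninhibited 1x PFK enzyme wells and -100% = no-enzyme wells; nearly all actives have a fitted effect of over 60% in size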
Target sequence (O15648 whole entry, looked up): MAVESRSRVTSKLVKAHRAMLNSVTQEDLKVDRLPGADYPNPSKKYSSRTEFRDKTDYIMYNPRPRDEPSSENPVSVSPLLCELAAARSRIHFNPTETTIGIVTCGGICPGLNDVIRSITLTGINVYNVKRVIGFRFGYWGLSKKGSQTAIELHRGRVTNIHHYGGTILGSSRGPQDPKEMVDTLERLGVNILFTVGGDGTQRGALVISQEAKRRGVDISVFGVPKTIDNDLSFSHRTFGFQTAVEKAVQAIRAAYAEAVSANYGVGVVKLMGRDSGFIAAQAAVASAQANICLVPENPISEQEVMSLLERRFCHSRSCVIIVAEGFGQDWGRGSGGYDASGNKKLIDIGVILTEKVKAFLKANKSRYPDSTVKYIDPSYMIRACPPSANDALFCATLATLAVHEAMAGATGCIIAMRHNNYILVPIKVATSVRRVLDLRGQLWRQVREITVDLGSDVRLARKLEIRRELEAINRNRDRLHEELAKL
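Activity is normalized to no-enzyme wells (full inhibition) and 1.25 nM enzyme wells (no inhibition). Reaction: 0.5 mM F6P, 0.1 mM ATP, 45 min RT, ADP-Glo luminescence; concentration-response curves fitted and classed by quality.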
Tb PGK inh: blocks T. brucei phosphoglycerate kinase; PGK/GAPDH coupled, Kinase-Glo luminescence, 60 min; hit rate 0.043% among 380,000; Potency, µM (top dose mostly 57.5 µM), for inactives: at the highest dose activity change, negative = inhibition, hits mostly inhibitors; AID 602233; P07378; note: potency is the fitted concentration of half-maximal effect; nearly all actives have a fitted effect of over 60% in size
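Recombinant glycosomal PGK reaction used 1,3-bisphosphoglycerate generated in-well by GAPDH (100nM final) in 100mM TEA pH 7.6, 5mM MgCl2, 0.01% Tween-20. After 60 minutes at room temperature, ATP was read by Kinase-Glo Plus luminescence end-point.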
PI5P4Ka inh: inhibitors of human PI5P4K alpha; max response, %; P48426; AID 652105; PI5P4Kalpha enzyme, ADP-Glo luminescence, 60 min; hits give low values; hit rate 1.2% among 330,000; active = max response of -50% or lower; inconclusive = between -30% and -50%; inactive = -30% or higher; note: value at the top dose of about 77 µM
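PI5P4Kalpha ADP-Glo assay; 5 microM ATP final; 60 min RT reaction; HEPES pH 7.4/EGTA/CHAPS, 5% DMSO; controls lacking substrate or enzyme; luminescent end-point.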
Pin1 inhibitor: inhibitors of human Pin1 | AID 504891 | hit rate 0.009% among 390,000 | Potency, µM (doses to about 115 µM), for the others: at the highest dose activity, negative = inhibition, actives largely listed as inhibitors | Pin1 FP peptide displacement, HiFluor488, 10 min | Q13526; active = well fitted inhibition curve with a large enough effect in the polarisation, with a control signal flat, not every such curve was filed as active; inconclusive = small, poorly fitted or top-dose-only effect, or effect the other way, or a change in a side signal; inactive = no such curve, though single readings can be large or run the other way; the % refers to the polarisation; note: potency is the fitted concentration of half-maximal effect
An asterisk follows results filed as active; i = inactive; ? = inconclusive; · = no result given. Unless noted, calls come from the whole dose curve; as a rule, active = well fitted curve in the direction sought with a large enough effect; inconclusive = small, poorly fitted or top-dose-only effect, or another doubt; inactive = no such curve, though single readings can be large; an effect the other way counts as inactive or inconclusive. Unless noted, % is set by controls: 0 for no effect and ±100 for the full control effect.

SMILES	PI4K2A block	Tb PFK block	Tb PGK inh	PI5P4Ka inh	Pin1 inhibitor
CCOc1cc(/C=C2\C(=O)ON=C2c2ccccc2)cc(Br)c1O	-23.8	15.2%	i	-78.6*	15.9%
COCc1cn(-c2ccc3c(c2)[C@@]2(CC(=O)N(C)C2c2ccccc2)C(=O)N3CC(C)C)nn1 (stereo partly drawn)	1.4	·	·	·	·
O=C(CCc1ccccc1)N[C@H]1[C@H](OC(=O)c2cnccn2)CCC[C@]12C(=O)N(Cc1ccccc1)c1ccccc12	-1.3	·	·	·	·
CCOC(=O)C1(Cc2ccc(OC)cc2)CCN(C(=O)c2cc(C)on2)CC1	-7.0	1.0%	-1.2%	-8.7	-5.6%
O=C(c1ccccc1)c1cc(Cl)ccc1N1C(=O)C=CC1=O	8.6	?	i	-65.6*	7.9%
O=S1(=O)N=C(Oc2ccc(-c3ccccc3)cc2)c2ccccc21	·	·	·	·	3.4%
CC1=C(C(=O)OCc2ccccc2)C(c2ccccc2OS(=O)(=O)c2ccc(C)cc2)NC(=O)N1CCCC(=O)O (stereo not drawn)	-1.5	·	-2.8%	-71.9*	?
CCN(CC)S(=O)(=O)c1ccc(/C=C/C(=O)OCC(=O)NCc2ccco2)cc1	-18.8	?	-17.3%	-56.6*	74.7%
COC(=O)c1ccc(CCc2cc(O)c(Br)cc2O)cc1	5.6	·	i	-52.3*	-0.5%
N#C/C(=C1\SCC(c2ccccc2Cl)S1)n1ccnc1 (stereo not drawn)	-2.6	·	·	·	·
CC1=NN(c2ccc(S(=O)(=O)O)cc2C)C(=O)C1	-67.7*	0.2%	2.8%	-12.6	6.4%
O=C(CSc1nc2ccccc2o1)N/N=C/c1ccccc1	-3.1	3.8%	0.0%	3.5	2.1%
CC(C)(C)SCCNC(=O)c1ccccc1	0.8	0.6%	4.7%	2.7	-1.5%
Cc1ccccc1NC(=S)Nc1cccc2cnccc12	-23.1	1.6%	-4.9%	-15.9	-6.2%
Oc1ccc(Cl)cc1N=Nc1ccccc1	-0.9	1.5%	-10.2%	16.3	-5.9%
CCCCCNC(=O)C(c1ccncc1)n1c(=O)c(-c2ccco2)nc2ccccc21 (stereo not drawn)	-16.4	·	·	?	·
COc1ccc2c3c([nH]c2c1)[C@]1(CCNC=O)Nc2ccccc2C1=NCC3	-3.8	·	·	·	·
CC(C)(C)c1ccc(C(=O)OCC(=O)NCc2ccco2)cc1	-6.5	0.1%	i	5.2	0.9%
CO/N=C(/C(=O)N[C@@H]1C(=O)N2C(C(=O)[O-])=C(C[n+]3ccn4ncccc43)CS[C@H]12)c1nsc(N)n1	-0.1	·	·	·	·
CC(C)=CCC12Oc3cc(O)ccc3C1(O)Oc1cc(O)c([C@H]3C=C(C)CC(c4ccc(O)cc4O)[C@H]3C(=O)c3ccc(O)cc3O)c(O)c1C2=O (stereo partly drawn)	-1.3	·	1.7%	-91.5*	?
COc1ccc(OC)c(CCNC(=O)Cn2sc3nc(C)cc(C)c3c2=O)c1	·	2.39µM*	·	·	·
CC(=O)c1cc2c(s1)c1cnn(Cc3ccccc3F)c(=O)c1n2C	·	·	·	·	-3.7%
COc1ccc(-c2cc3nc(C)n(N)c(=O)c3s2)cc1	-86.6*	-27.0%	4.47µM*	-53.1*	16.9%
Cn1c(NCc2ccccc2)nc2cc(-c3ccccc3)sc2c1=O	2.0	·	·	0.8	·
O=c1[nH]c(=S)[nH]c2c1C(c1ccc(Br)cc1)c1c([nH]c(=S)[nH]c1=O)O2	-55.6*	?	?	-75.2*	·
SMILES	PI4K2A block	Tb PFK block	Tb PGK inh	PI5P4Ka inh	Pin1 inhibitor
CCOC(=O)CC[C@H]1CC[C@]2(CCCN(S(=O)(=O)C3CCCCC3)C2)O1	-4.7	·	·	·	·
Cc1ccccc1-c1nc(-c2ccccn2)no1	-50.8*	-21.6%	?	-25.8	-6.1%
C#CCOCCOCCOCCNc1nc(N2CCN(C(=O)Cn3cc(CCCCN)nn3)CC2)nc(N2CCN(C(=O)[C@H](C)n3cc(CCCN=C(N)N)nn3)CC2)n1	·	-19.3%	·	·	·
O=C(COC(=O)c1ccccc1Br)NCCC1=CCCCC1	2.2	-4.7%	-5.0%	-12.2	-3.0%
Cc1c(C(=O)O)cnc2c([N+](=O)[O-])cnn12	-2.0	-0.7%	-8.7%	-54.8*	-5.7%
O=C1C=CC(=O)c2c(O)c(N3CCN(CCO)CC3)c(Cl)c(O)c21	-56.6*	·	?	?	?
O=C(COC(=O)C1CCN(S(=O)(=O)c2cc([N+](=O)[O-])ccc2Cl)CC1)Nc1ncc(Cl)cc1Cl	3.8	-3.4%	?	-50.2*	?
COc1ccc(C(=O)Nc2nc3ccccc3s2)c(OC)c1	-28.8	0.0%	?	?	0.8%
